Hsp70 act: Hsp70 transcriptional activators, primary screen, cell-based, HeLa, Hsp70 promoter luciferase, luminescence, 10 µM. 0.04% of 200,000 active. activation, % at 10 µM. HeLa Hsp70 promoter luciferase reporter; scaled: vehicle 0, proteasome-inhibitor control 100%. AID 1203, 2008;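 active = activation above the mean across all tested compounds plus 3 SD, cutoff set per campaign, cut at about 5.5% in these data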;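 note: 100% = MG132 at 30 µM as the positive control and 0% = DMSO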
HSF1 activator: HSF-1 activators, primary screen, NIH3T3-HGL cells, MG132 stress, luminescence, single point. NIH3T3-HGL HSF-1 luciferase reporter, 8 h; 100% = twice DMSO control signal. activation, % at 9 µM. 1.7% of 300,000 active. AID 504408, 2011;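 active = mean replicate activation of at least 50% with a set share of replicates each reaching 50%; inconclusive = only one of those two conditions met; inactive = mean below 50% and too few replicates reaching it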;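 note: 0% = median of the neutral control wells and 100% = twice that signal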
S1P4 agonist: S1P4 receptor agonists, primary screen, cell-based. Sphingosine 1-phosphate receptor 4 (Homo sapiens), O95977. activation, % at 4.98 µM. 0.35% of 220,000 active. S1P4-expressing cell line, agonist reporter assay; in the data active = activation above about 11%;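 note: 0% = DMSO vehicle and 100% = reference agonist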
HSF1 inh: HSF1 inhibitors in luciferase reporter cells, primary screen, cell-based, NIH3T3, luminescence; NIH3T3-HGL HSE-luciferase, MG132-induced, luminescence 8 h; stronger effect = lower value; activity change, negative = inhibition, % at 7.5 µM (by protocol); 0.77% of 300,000 active;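 active = more than half of replicate wells show activity change below -50%, luminescence cut by over half; inconclusive = some wells, but at most half, below -50%; inactive = no replicate well below -50%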;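 note: luciferase reports HSF-1 transcriptional activity via heat shock element; 0% = median of DMSO wells and -100% = zero luminescence signal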
S1P3 antagonist: S1P3 receptor antagonists, primary screen, cell-based. CHO S1P3 NFAT-BLA reporter, FRET fluorescence, antagonist mode. inhibition, % at 4.98 µM. 0.27% of 170,000 active;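 active = inhibition above the plate cutoff, the mean inhibition of test wells on that plate plus 3 SD, cut at about 28% in these data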;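 note: cells challenged with S1P at its EC80 of 0.8 µM; blue over green emission ratio from cleaved BLA substrate after 4 h stimulation; 0% = S1P-stimulated wells and 100% = unstimulated DMSO-only wells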
Target sequence (Q99500 whole entry, looked up): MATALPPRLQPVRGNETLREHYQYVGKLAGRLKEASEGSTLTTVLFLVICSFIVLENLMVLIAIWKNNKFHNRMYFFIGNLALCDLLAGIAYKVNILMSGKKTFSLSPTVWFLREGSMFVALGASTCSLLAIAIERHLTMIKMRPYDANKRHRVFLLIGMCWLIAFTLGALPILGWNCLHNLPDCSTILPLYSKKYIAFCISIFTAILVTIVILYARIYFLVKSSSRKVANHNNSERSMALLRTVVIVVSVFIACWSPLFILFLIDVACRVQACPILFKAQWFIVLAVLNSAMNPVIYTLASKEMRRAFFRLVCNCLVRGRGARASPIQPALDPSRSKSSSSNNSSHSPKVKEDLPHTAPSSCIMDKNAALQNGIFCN
S1P4 antagonist: S1P4 receptor antagonists, primary screen, cell-based | Sphingosine 1-phosphate receptor 4 (Homo sapiens), O95977 | S1P4-expressing cells, antagonist mode, reporter read-out | inhibition, % at 4.98 µM | 0.26% of 220,000 active; in the data active = inhibition above about 29%;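 note: 0% = wells stimulated with agonist and 100% = vehicle wells without agonist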
S1P4 antag cf: S1P4 receptor antagonists, human, confirmation, cell-based; shares compounds with S1P4 antagonist; S1P4-expressing cell line, antagonist mode, reporter read-out; inhibition, % at 4.98 µM; 71% of 520 active; AID 1524, 2009; in the data active = inhibition above about 30%
S1P1 antagonist: S1P1 receptor antagonists, human, counter-screen for S1P4 antagonist project, cell-based; shares compounds with S1P4 antagonist; cell-based S1P1 antagonist counterscreen, inhibition; inhibition, % at 4.98 µM; 37% of 520 active; AID 1564, 2009; in the data active = inhibition above about 40%;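 note: receptor stimulated with S1P near its EC80; 0% = agonist stimulated wells and 100% = vehicle only wells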
Target sequence (P21453 whole entry, looked up): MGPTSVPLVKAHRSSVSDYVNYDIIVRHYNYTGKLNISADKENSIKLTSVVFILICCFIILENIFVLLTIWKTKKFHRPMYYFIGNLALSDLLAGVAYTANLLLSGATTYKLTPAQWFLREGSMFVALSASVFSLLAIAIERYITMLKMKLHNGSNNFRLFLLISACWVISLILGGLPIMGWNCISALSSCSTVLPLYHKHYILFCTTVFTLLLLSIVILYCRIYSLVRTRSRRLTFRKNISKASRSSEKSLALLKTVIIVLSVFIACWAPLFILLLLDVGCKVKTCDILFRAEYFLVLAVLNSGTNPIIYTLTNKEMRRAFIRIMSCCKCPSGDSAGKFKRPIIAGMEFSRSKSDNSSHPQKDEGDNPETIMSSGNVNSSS
Numbers without * were called inactive; ? = inconclusive; nt = not tested or not shown. Sampled rows, rich in hits. Any-hit rate of the full collection: about 2.9%.

SMILES | Hsp70 act | HSF1 activator | S1P4 agonist | HSF1 inh | S1P3 antagonist | S1P4 antagonist | S1P4 antag cf | S1P1 antagonist
COc1cc(CNCCN2CCOCC2)ccc1OCc1ccc(Cl)cc1 | -0.1 | 38.6 | -1.1 | 12.7 | nt | 9.9 | nt | nt
CCOc1cc(CNCCc2ccc(S(N)(=O)=O)cc2)ccc1OCc1ccc(Cl)cc1 | -0.3 | 15.8 | -6.0 | 6.1 | nt | 36.6* | 39.9* | 27.5
CC(=O)Nc1cccc(C(=O)/C=C/c2ccc(F)cc2)c1 | 0.0 | 31.4 | -1.3 | 28.1 | -0.8 | 46.1* | 71.9* | 23.4
FC(F)(F)c1nnc2ccc(N3CCCCC3)nn12 | nt | 16.8 | nt | 1.6 | nt | nt | nt | nt
O=C(c1ccc(Br)cc1)N1CCC2(CC1)NCCc1[nH]cnc12 | nt | -4.8 | nt | 2.7 | nt | nt | nt | nt
N#Cc1ccc(/C=C/C(=O)c2cccnc2)cc1 | 0.0 | 29.3 | 0.6 | 17.8 | -4.6 | 44.3* | 53.5* | 52.3*
O=C(NCc1cccnc1)/C(=C\c1ccc(-c2ccc(Cl)c(Cl)c2)o1)S(=O)(=O)c1ccccc1 | 0.2 | 32.5 | -0.9 | 26.1 | 10.0 | 57.9* | 108.0* | 48.4*
Cc1ccc(NC(=O)c2cccs2)cc1NC(=O)c1ccc(F)cc1 | nt | 25.7 | nt | 2.0 | nt | nt | nt | nt
COc1ccc(-c2cc(-c3ccccc3)c(C#N)c(S(C)=O)n2)cc1 (stereo unspecified) | -0.1 | 145.6* | -3.9 | 118.9 | nt | 54.0* | 85.2* | 19.3
Cc1c(C)n(C)c2ccc(C(=O)Nc3cccc4ccccc34)cc12 | 0.2 | -8.6 | -3.4 | -1.3 | nt | 44.3* | 46.3* | 12.0
Cn1c(=O)c2c(ncn2CC(=O)Nc2nccs2)n(C)c1=O | nt | -2.4 | 0.5 | 3.6 | -10.3 | 1.3 | nt | nt
CCOC(=O)C1CCN(C(=O)Cn2cc(C(=O)C3CC3)c3ccccc32)CC1 | -0.4 | 29.9 | -1.7 | -3.0 | 5.9 | -9.2 | nt | nt
Cc1nn(-c2ccccc2)c(Cl)c1C1C(C#N)=C(N)Oc2c1c(C)nn2-c1ccccc1 (stereo unspecified) | -0.2 | -0.7 | -0.5 | 5.4 | nt | 4.9 | nt | nt
O=C(Cn1ncc(Cl)c(Cl)c1=O)N1CCc2ccccc21 | 2.4 | 28.7 | -5.1 | -5.3 | -15.6 | 78.9* | 118.1* | 94.3*
Cc1c(C)c2cc(Cl)c(O)c(CN3CCCC(C)C3)c2oc1=O (stereo unspecified) | -0.1 | -2.4 | 1.9 | -4.8 | nt | -18.4 | nt | nt
COCCCNC(=O)/C=C1\Sc2ccccc2N(Cc2ccccc2F)C1=O | 0.1 | 27.9 | 0.2 | 14.2 | -11.5 | 65.5* | 0.2 | 13.3
Cc1cccc(NC(=O)C2CCCN(C(=O)NC3CCCCC3)C2)c1C (stereo unspecified) | -0.4 | 22.7 | 0.2 | 4.0 | 2.2 | 35.8* | -16.0 | -9.7
CCN(CC)c1ccc2c(Cl)c(Br)c(=O)oc2c1 | -0.5 | 325.6* | 0.7 | 279.9 | 27.8 | 53.1* | 104.2* | 74.2*
O=C(Cn1ncc(Cl)c(Cl)c1=O)N1CCOCC1 | 0.7 | 15.2 | -4.1 | 24.2 | -5.0 | 44.1* | 59.5* | 26.6
O=C(O)c1ccccc1NCc1cccs1 | nt | -0.5 | nt | -7.7 | nt | nt | nt | nt
O=C(CC(SCCO)c1ccc2c(c1)OCO2)c1cccs1 (stereo unspecified) | 0.3 | 39.9 | -0.6 | 24.2 | -10.8 | 36.5* | 28.5 | -20.6
COc1cccc(C(=O)NCC(=O)NCc2cc(=O)n(C)c(=O)n2C)c1 | nt | 6.7 | nt | 0.3 | nt | nt | nt | nt
O=S(=O)(NCC(c1cccnc1)N1CCN(c2ccc(F)cc2)CC1)c1ccccc1 (stereo unspecified) | -0.2 | -0.4 | 0.8 | 5.5 | 16.8 | -10.9 | nt | nt
COc1ccc(CCNC(=O)C/C(C)=N/NC(=O)Cc2cccc3ccccc23)cc1OC | nt | -1.5 | -0.8 | -5.1 | 7.1 | -3.2 | nt | nt
c1ccc(CCC2CCCCN2Cc2nc(-c3ccc4c(c3)OCO4)no2)nc1 (stereo unspecified) | 0.2 | 28.5 | 1.4 | 0.9 | -3.3 | -8.7 | nt | nt
SMILES | Hsp70 act | HSF1 activator | S1P4 agonist | HSF1 inh | S1P3 antagonist | S1P4 antagonist | S1P4 antag cf | S1P1 antagonist
Nc1ccc(C2CCCc3nonc32)c2nonc12 (stereo unspecified) | 0.1 | 22.4 | -0.7 | 8.4 | 8.7 | 43.4* | 8.1 | 28.3
CC(=O)Nc1ccc(NC2=Nc3ccccc3N3C2=Nc2c(c(C)nn2-c2ccccc2)C3c2ccccc2)cc1 (stereo unspecified) | -0.2 | 1.6 | -1.5 | -7.5 | nt | 5.2 | nt | nt
CC(=O)Oc1ccc(N2C(=O)C3C4C=CC(CO)(O4)C3C2=O)cc1 (stereo unspecified) | -0.1 | 10.5 | 1.6 | 5.1 | nt | -7.1 | nt | nt
Cc1ccc2oc(=O)n(CCCOc3ccccc3)c2c1 | -0.1 | 58.8* | -0.4 | 34.4 | 40.4 | 34.1* | 10.9 | 10.6
O=C(Nc1nnc(SCc2ccc(F)cc2)s1)c1ccccn1 | -0.4 | 222.9* | 0.0 | 163.7 | 13.5 | 30.6* | 101.2* | 72.7*
Cn1c(=O)oc2cc(S(=O)(=O)NCCC(=O)NC3CCCc4ccccc43)ccc21 (stereo unspecified) | -0.4 | 3.3 | -1.3 | -0.9 | -4.3 | 0.9 | nt | nt
CCOC(=O)C(C)(C)N(Cc1ccc(C)cc1)S(=O)(=O)c1ccc(Cl)c([N+](=O)[O-])c1 | -0.4 | ? | -1.4 | 40.3 | -15.4 | 42.7* | 80.3* | 0.9
CCNc1nc(NC(C)(C)C)nc(N2CCCCC2)n1 | -0.1 | -6.6 | -0.5 | 1.6 | -13.4 | 43.6* | 92.0* | 21.1
COc1ccc(Nc2nc(Nc3ccc(OC)cc3)nc(SC3=NCCS3)n2)cc1 | -0.7 | -21.6 | -2.2 | -20.5 | nt | 29.1* | 46.6* | 21.0
Cc1cc(C(=O)CSc2nc3ccccc3c(=O)n2C)c(C)n1Cc1ccc2c(c1)OCO2 | -0.2 | 9.0 | -1.5 | 6.0 | 9.5 | -9.5 | nt | nt
O=C(Nc1cccc(NC(=O)c2cccs2)c1)c1ccc([N+](=O)[O-])o1 | nt | 77.5* | -1.6 | 60.3 | 11.9 | 55.6* | 65.7* | 62.0*
O=C(O)CCC(=O)Nc1nnc(C(F)(F)F)s1 | -0.2 | nt | -1.1 | nt | -19.4 | -4.0 | nt | nt
CC1CC(C)CN(S(=O)(=O)N2CCCC(C(=O)NC(C)c3ccccc3)C2)C1 (stereo unspecified) | nt | 0.9 | nt | -2.8 | nt | nt | nt | nt
O=C(N/N=C/C=C/c1ccco1)c1cnccn1 | nt | 9.4 | 0.5 | 2.4 | -13.3 | 9.3 | nt | nt
COc1cc(CNCCCN2CCOCC2)cc(Br)c1OCc1ccc(Cl)cc1 | -0.1 | -9.2 | 2.5 | 0.0 | 4.2 | 29.7* | 52.0* | 39.5

Bioassay records (PubChem)
